Unmarked numbers belong to inactive results.
tested on: Caenorhabditis elegans L1 (N2); assay: survival and reproduction score of C. elegans L1 (0: 0-10 living worms, 1: 11-20, 2: 21-50, 3: >50, 4: overgrown) (score 0-4); higher = more worms, less nematicidal, active = 1 or less; extreme values may be limits of the assay; settings: 60 µM; 6 days; temperature: 20 °C
Protocol: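 DODA library (846 commercial 1,3,4- and 1,2,4-oxadiazole compounds plus commercial nematicide controls) screened at a single dose of 60 µM (0.6% DMSO) in 96-well plates, two biological replicates. Read-outs: C. elegans N2 L1 survival/reproduction score at day 6, 20 °C (0: 0-10 worms, 1: 11-20, 2: 21-50, 3: >50, 4: overgrown/starved). C. elegans daf-2 dauer, D. dipsaci and M. hapla J2 mobility at day 5, 20 °C, and P. penetrans mobility at day 5, 20 °C, each relative to DMSO controls. M. hapla egg hatching at day 12, 25 °C, relative to the mean of 8 DMSO wells on the same plate.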

SMILES	survival and reproduction score
COc1cccc(-c2nc(-c3ccc(Cl)cc3)no2)c1	4
Cc1cccc(-c2nnc(SCC(=O)Nc3ccccc3C(C)C)o2)c1	4
Cc1cccc(-c2noc(COc3ccc(C)cc3C)n2)c1	4
Nc1nc(CSc2nnc(-c3ccccc3)o2)cs1	4
COc1ccc(-c2noc(C3CCCCC3)n2)cc1	4
Cc1ccc(-c2nc(-c3ccccc3Cl)no2)c(Cl)c1	4
CC(=O)c1c(C)cc(C)c(CSc2nnc(-c3ccco3)o2)c1C	4
COc1ccc(-c2nnc(SCC(=O)Nc3cc(Cl)ccc3C)o2)cc1	4
Fc1ccc(OCc2nc(-c3ccc(Cl)cc3)no2)cc1	4
COC(=O)c1ccc(Cl)c(NC(=O)CSc2nnc(-c3ccc(Cl)cc3)o2)c1	4
Cc1cccc(-c2nc(-c3ccc(Br)cc3)no2)c1	0 (active)
O=C(CSc1nnc(-c2ccncc2)o1)Nc1cccc(Cl)c1Cl	4
COc1ccccc1-c1nc(-c2ccc(C)cc2)no1	4
CCOc1ccccc1-c1nc(-c2ccc(NC(=O)Cc3ccccc3OC)cc2)no1	4
COc1ccc(-c2nc(-c3ccccc3Cl)no2)cc1	4
COc1ccccc1-c1nnc(SCc2ccc(F)cc2)o1	4
Brc1cccc(-c2nc(-c3ccccc3)no2)c1	0 (active)
CC1Cc2ccccc2N1C(=O)CSc1nnc(-c2ccccc2)o1 (stereo not given)	4
Cc1cccc(-c2noc(COc3ccccc3Cl)n2)c1	4
Clc1cccc(-c2nc(-c3cccnc3)no2)c1	2

SMILES	survival and reproduction score
O=C(Nc1cccc(-c2noc(-c3cccnc3)n2)c1)c1cccs1	4
COc1ccc(Cl)cc1-c1nnc(SCC(=O)Nc2nccs2)o1	4
Cc1ccc(-c2nc(-c3ccncc3)no2)c(Cl)c1	2
COc1cccc(-c2noc(-c3cccc(F)c3)n2)c1	4
CCOc1ccc(-c2nc(-c3ccccc3)no2)cc1	4
Brc1cccc(-c2nc(-c3cccnc3)no2)c1	4
Cc1cc(C)cc(OCc2nc(-c3cc(C)nc4ccccc34)no2)c1	4
Cc1ccccc1OCc1nc(-c2ccccc2)no1	4
Cc1ccc(-c2nnc(SCc3ccc(Br)cc3)o2)cc1	4
Cc1cccc(-c2noc(-c3ccc(C)c(Cl)c3)n2)c1	4
CCOc1cc(-c2noc(-c3ccncc3)n2)ccc1OC	4
Clc1ccccc1CSc1nnc(-c2ccncc2)o1	4
CCOc1ccc(-c2nc(-c3ccc(C)cc3)no2)cc1	0 (active)
Cc1ccc(OC(C)c2nc(-c3ccc4c(c3)OCO4)no2)cc1C (stereo not given)	4
Cc1ccccc1-c1nnc(SCc2ccccc2)o1	3
CCNC(=O)c1ccccc1-c1nc(-c2ccc(F)cc2)no1	2
FC(F)(F)c1ccc(-c2noc(-c3ccccc3Cl)n2)cc1	4
C=CCOc1ccc(-c2nc(-c3cccnc3)no2)cc1	0 (active)
CCc1ccc(OCc2nc(-c3ccc(Cl)cc3)no2)cc1	4
Cc1cccc(-c2noc(-c3ccc(Cl)cc3)n2)c1	4

From the supplement of paper PMC11219838
